The values below come from PubChem BioAssay AID865 (The Scripps Research Institute Molecular Screening Center, 2007).

This is one part of the list. Values without a mark were called inactive.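 Rule for the calls: active = activation above the screen-wide mean activation plus 3 SD (cut at about 8% in these data); inactive = the rest.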

The assay in a line: activators of NFAT-driven beta-lactamase reporter, confirmation, counter-screen for GALR2 agonist project, CHO NFAT-bla cells, FRET readout (AID 865).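 Note: 0% = DMSO with PBS wells and 100% = thapsigargin positive control wells.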 The following applies: at 5.6 µM, active compounds read high. Background: A counterscreen serves to expose hits that act by an unwanted route or on another target.

Turning to `Cc1cccc(N2C(=O)NC(=O)/C(=C\c3cnn(-c4ccccc4)c3)C2=O)c1`, the activation was 0.39%.
